PubChem BioAssay (EPA / NIEHS)
Active and inactive are the calls of the source. Rule for the calls: active = hit-call score of the fitted dose curve at least 0.9, where 1 is the maximum; inactive = score below 0.9.

What follows are molecules tested on Interleukin-8 (IL8), CXCL8 (gene 3576) (assay: BSK_hDFCGF_IL8: BioMAP Diversity Plus: hDFCGF Assay for Interleukin-8 (IL8) Biomarker Activity (AID 2283058)). Settings: primary human foreskin fibroblasts; actives raise or lower the signal.
Experimental: BSK_hDFCGF is a cell-based, multiplexed-readout assay that uses foreskin fibroblast, a human skin primary cell, with measurements taken at 24 hours after chemical dosing in a 96-well plate.BSK_hDFCGF_IL8 is an assay component measured in the BSK_hDFCGF assay. It measures IL-8 antibody related to regulation of gene expression using ELISA technology.Data from the assay component BSK_hDFCGF_IL8 was analyzed into 1 assay endpoint. This assay endpoint, BSK_hDFCGF_IL8, was analyzed with bidirectional fitting relative to DMSO as the negative control and baseline of activity. Using a type of binding reporter, gain or loss-of-signal activity can be used to understand changes in the signaling as they relate to the gene CXCL8. Furthermore, this assay endpoint can be referred to as a primary readout, because this assay has produced multiple assay endpoints where this one serves a signaling function. To generalize the intended target to other relatable targets, this assay endpoint is annotated to the cytokine intended target family, where the subfamily is interleukins.
The levels of cell surface (or secreted, indicated by the prefix "s") biomarker endpoints were measured by ELISA. Overt cytotoxicity to cells in confluent adherent cultures (all systems other than the BT system) was assessed by measuring total protein levels using sulforhodamine B (SRB) staining in parallel cultures at the time of biomarker measurements, indicated as SRB endpoints. For proliferation assays for adherent cell types, individual cell types are cultured at sub-confluence and relative cell numbers quantified by SRB staining at time points optimized for each system (48 h: 3C and CASM3C systems; 72 h: BT and HDF3CGF systems; 96 h: SAg system). SRB was performed by staining cells with 0.1% SRB after fixation with 10% TCA and reading wells at 560 nm.Viability and proliferation of PBMC (T cells) was quantified by Alamar Blue reduction for the SAg and BT systems. For PBMC viability (referred to as PBMC Cytotoxicity within the assay endpoint names), cells were plated (75,000/well in a 96-well plate) and then chemical samples added for 1 h before addition of activators, SEB and TSST-1 (20 ng/mL final concentration each). Cells were incubated for 90 h. Then, Alamar Blue (20 uL/well) (Invitrogen, Cat DAL1100) was added for 6 h, and the plates were read with a fluorescence microplate reader at 546/580 nm (excitation/emission). For PBMC proliferation, cells were plated and activated as above but incubated for only 16 h prior to addition of Alamar Blue. Plates were read after 6 h.

| SMILES | outcome | AC50 |
| --- | --- | --- |
| COP(=S)(OC)Oc1ccc(SC)c(C)c1 | inactive |  |
| N#Cc1c(Cl)c(Cl)c(Cl)c(C#N)c1Cl |  | 1.1 µM (active) |
| CN1CSC(=S)N(C)C1 | inactive |  |
| CCCN(CCC)c1c([N+](=O)[O-])cc(C(F)(F)F)cc1[N+](=O)[O-] | inactive |  |
| CNC(=O)Oc1cccc(N=CN(C)C)c1 | inactive |  |
| CNC(=O)CSP(=S)(OC)OC | inactive |  |
| CCC(C)Nc1c([N+](=O)[O-])cc(C(C)(C)C)cc1[N+](=O)[O-] (stereo not given) | inactive |  |
| CCS(=O)(=O)c1cccnc1S(=O)(=O)NC(=O)Nc1nc(OC)cc(OC)n1 | inactive |  |
| CCC(C)(NC(=O)c1cc(Cl)c(C)c(Cl)c1)C(=O)CCl (stereo not given) |  | 30.9 µM (active) |
| CCOCN(C(=O)CCl)c1c(C)cccc1CC | inactive |  |
| CC1(C)C(C=C(Cl)Cl)C1C(=O)OC(C#N)c1ccc(F)c(Oc2ccccc2)c1 (stereo not given) | inactive |  |
| COC(=O)c1ccccc1CS(=O)(=O)NC(=O)Nc1nc(OC)cc(OC)n1 | inactive |  |
| COc1nn(CSP(=S)(OC)OC)c(=O)s1 | inactive |  |
| ClC1C(Cl)C(Cl)C(Cl)C(Cl)C1Cl (stereo not given) | inactive |  |
| CNC(=O)/C=C(\C)OP(=O)(OC)OC | inactive |  |
| O=S1OCC2C(CO1)C1(Cl)C(Cl)=C(Cl)C2(Cl)C1(Cl)Cl (stereo not given) |  | 33.8 µM (active) |
| [2H]C1([2H])[n+]2ccccc2-c2cccc[n+]2C1([2H])[2H] | inactive |  |
| CCC(C)(C)C(=O)OC1=C(c2ccc(Cl)cc2Cl)C(=O)OC12CCCCC2 |  | 11 µM (active) |
| CC(C)OC(=O)Nc1cccc(Cl)c1 | inactive |  |
| COC(=O)c1ccccc1S(=O)(=O)NC(=O)N(C)c1nc(C)nc(OC)n1 | inactive |  |

| SMILES | outcome | AC50 |
| --- | --- | --- |
| O=C1c2ccccc2C(=O)N1SC(Cl)(Cl)Cl | inactive |  |
| O=C(O)C(F)(F)C(F)(F)C(F)(F)C(F)(F)C(F)(F)C(F)(F)C(F)(F)F | inactive |  |
| CC(C)N(C(=O)COc1nnc(C(F)(F)F)s1)c1ccc(F)cc1 | inactive |  |
| CCOC1Oc2ccc(OS(C)(=O)=O)cc2C1(C)C (stereo not given) | inactive |  |
| N#CN | inactive |  |
| COC(=O)c1ccccc1S(=O)(=O)NC(=O)Nc1nc(C)nc(OC)n1 | inactive |  |
| C#CCN1C(=O)COc2cc(F)c(N3C(=O)C4=C(CCCC4)C3=O)cc21 | inactive |  |
| O=[N+]([O-])/N=C1\NCCN1Cc1ccc(Cl)nc1 | inactive |  |
| CCc1ccc(C(=O)NN(C(=O)c2cc(C)cc(C)c2)C(C)(C)C)cc1 | inactive |  |
| O=S(=O)(O)C(F)(F)C(F)(F)C(F)(F)C(F)(F)C(F)(F)C(F)(F)C(F)(F)C(F)(F)F | inactive |  |
| O=C(NC(=O)c1c(F)cccc1F)Nc1ccc(OC(F)(F)C(F)OC(F)(F)F)c(Cl)c1 (stereo not given) | inactive |  |
| CCN(CC)C(=O)SCc1ccc(Cl)cc1 | inactive |  |
| COP(=S)(OC)Oc1ccc([N+](=O)[O-])cc1 | inactive |  |
| C[C@H]1[C@H](c2ccc(Cl)cc2)SC(=O)N1C(=O)NC1CCCCC1 | inactive |  |
| Oc1ccc(Cl)cc1Cc1ccccc1 |  | 31.3 µM (active) [middle of 7 runs] |
| O=C(O)CCCOc1ccc(Cl)cc1Cl | inactive |  |
| CC(C)(C)C(O)/C(=C\c1ccc(Cl)cc1Cl)n1cncn1 (stereo not given) | inactive |  |
| CC1(c2ccc(Oc3ccccc3)cc2)OC(=O)N(Nc2ccccc2)C1=O (stereo not given) | inactive |  |
| CC(C)(C)C(O)C(Oc1ccc(Cl)cc1)n1cncn1 (stereo not given) | inactive |  |
| Cc1[nH]c(=O)n(C(C)(C)C)c(=O)c1Cl | inactive |  |
